# Active and inactive are the calls of the source. The calls were made as follows: active = hit-call score of the fitted dose curve at least 0.9, where 1 is the maximum; inactive = score below 0.9.
# Assay: ATG_ISRE_CIS: Attagene CIS-FACTORIAL HepG2 Assay for human Interferon Regulatory Factor 1 (IRF1) binding to an Interferon-Stimulated Response Element (ISRE) (AID 2282948)
# Conditions: HepG2 ISRE cis-reporter (Attagene), mRNA transcription readout; actives raise or lower the signal
# In short: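 HepG2 cells transiently transfected with multiplexed cis-promoter reporter units; after 24 h compound exposure, reporter mRNA quantified by RT-PCR, FAM labelling, HpaI digestion and capillary electrophoresis. Bidirectional fit versus DMSO baseline.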
Compound,outcome,AC50
NC(=O)c1ccccc1O,inactive,–
C=CCOc1c(Br)cc(Br)cc1Br,inactive,–
CCc1c(C(=O)O)c(=O)cnn1-c1ccc(Cl)cc1,inactive,–
CCCCCCCCCCCCCCCC(=O)OCC,inactive,–
C=CC(=O)OCCOC1C2CCC1C1CC=CC12 (stereo not given),inactive,–
C=COCCCC,inactive,–
O=C1CCCCCCCCCCCCCCCO1,inactive,–
CCCCCCCC[N+](C)(CCCCCCCC)CCCCCCCC,inactive,–
CC(=O)[C@@]1(O)CC[C@H]2[C@@H]3C[C@H](C)C4=CC(=O)C=C[C@]4(C)[C@@]3(F)[C@@H](O)C[C@@]21C,inactive,–
O=Nc1ccc(O)cc1,inactive,–
Cc1ccc(C2OC[C@@H]3OC(c4ccc(C)cc4)O[C@H]([C@H](O)CO)[C@@H]3O2)cc1 (stereo not given in full),inactive,–
C1=CCCC1,inactive,–
C=CC(=O)OCC(Br)CBr (stereo not given),–,100 µM (active)
NNC(=O)c1cccc(C(=O)NN)c1,inactive,–
CCCC(C)CCC(C)=O (stereo not given),inactive,–
CCN(CCC#N)c1ccc(N=Nc2c(Cl)cc([N+](=O)[O-])cc2Cl)cc1,inactive,–
COC(F)(F)C(F)(C(F)(F)F)C(F)(F)F,inactive,–
CCc1nccnc1C,inactive,–
O=[N+]([O-])c1ccc(CO)cc1,inactive,–
C=C(C)CCO,inactive,–
O=S(=O)(O)c1cc(S(=O)(=O)O)c2ccc3c(S(=O)(=O)O)cc(S(=O)(=O)O)c4ccc1c2c43,inactive,–
CC(C)=CCC/C(C)=C\C#N,inactive,–
Nc1nc2ccccc2[nH]1,inactive,–
CC=C1CC2C=CC1C2 (stereo not given),inactive,–
CC(C)c1ccc2c(C(C)C)cc(C(C)C)c(S(=O)(=O)O)c2c1,inactive,–

# — PubChem BioAssay (EPA / NIEHS)
